Data reported in the supplement of paper PMC6522484.
± gives the standard deviation of the averaged measurements.

How the values were obtained:
DLD1 [1] = experiment: cell viability (CellTiter-Glo) relative to plate median (fraction of plate median); higher = more viable cells; settings: 5 µM; treatment time 24 h; reporter: 7TFP
Summary of the method: (§1)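 Two independent replicates were averaged for each reported value. Library compounds were applied at a final 5 µM for 24 h to colorectal cancer cell lines stably expressing lentiviral TCF/Wnt firefly luciferase reporters. Firefly luciferase or CellTiterGlo luminescence from each well was normalised to the plate median.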

HCT116 = experiment: as above; settings: 5 µM; treatment time 24 h; reporter: TCF4/Wnt
Summary of the method: as §1

SW480 [2] = experiment: as above; settings: 5 µM; treatment time 24 h; reporter: 7TFP
Summary of the method: as §1

DLD1 [3] = experiment: TCF/Wnt firefly luciferase reporter signal relative to plate median (fraction of plate median); higher = higher Wnt reporter signal; settings: 5 µM; treatment time 24 h; reporter: 7TFP
Summary of the method: as §1

SW480 [4] = experiment: as above; settings: 5 µM; treatment time 24 h; reporter: 7TFP
Summary of the method: as §1

Compound	cell viability (DLD1 [1])	cell viability (HCT116)	cell viability (SW480 [2])	TCF/Wnt firefly luciferase reporter signal (DLD1 [3])	TCF/Wnt firefly luciferase reporter signal (SW480 [4])
O=c1cc(-c2ccccc2)oc2cc(O)cc(O)c12	1.01	1.02 ± 0.035	1.02 ± 0.045	1.03 ± 0.23	1.09 ± 0.064
CC(=O)OC1CC[C@@]2(C)C(CC[C@H]3[C@@H]4CC=C(C(C)=O)[C@@]4(C)C(=O)C[C@@H]32)C1 (stereo not given in full)	1 ± 0.012	1.05 ± 0.081	1.04 ± 0.072	1.08 ± 0.014	1.06 ± 0.05
N=c1ccn2c(n1)O[C@H]1[C@H](O)[C@@H](CO)O[C@H]12	1.16 ± 0.078	0.942 ± 0.034	1.15 ± 0.028	1.08 ± 0.11	1.1
CCN(CC)CCNC(=O)c1cc(Br)c(N)cc1OC	1.02 ± 0.081	1.07 ± 0.028	1.02 ± 0.047	0.985 ± 0.05	1.16 ± 0.078
C=CC[S+]([O-])C[C@H](N)C(=O)O (stereo not given in full)	0.984 ± 0.018	0.903 ± 0.079	0.96 ± 0.016	0.986 ± 0.091	1.05 ± 0.042
Nc1ccccc1C(=O)CC(N)C(=O)O (stereo not given)	1.01	1.05 ± 0.1	0.994 ± 0.023	1.31 ± 0.05	1.08 ± 0.014
CCOc1ccc2ccccc2c1C(=O)N[C@@H]1C(=O)N2[C@@H]1SC(C)(C)[C@@H]2C(=O)O	0.991 ± 0.07	1.035 ± 0.0071	1.06 ± 0.071	1.1 ± 0.26	1.12 ± 0.057
CN(C)CCCN1c2ccccc2Sc2ccc(C(F)(F)F)cc21	1.07 ± 0.17	0.993 ± 0.081	1.04 ± 0.028	0.957 ± 0.034	0.959 ± 0.17
COc1ccc2c(c1)OCC(Cc1ccc(OC)c(O)c1)C2=O (stereo not given)	0.937 ± 0.0099	0.847 ± 0.043	1.09 ± 0.035	0.707 ± 0.13	0.883 ± 0.047
CCCCCc1c2c(cc(O)c1C(=O)O)OC(=O)c1c(cc(OC)cc1C(=O)CCCC)O2	0.958 ± 0.036	0.973 ± 0.14	1 ± 0.013	0.963 ± 0.034	1.05 ± 0.16
CC(=O)OCC(=O)[C@@]1(O)CC[C@H]2[C@@H]3CCC4=CC(=O)CC[C@]4(C)[C@@]3(F)[C@@H](O)C[C@@]21C	0.975 ± 0.027	1.07 ± 0.085	0.995 ± 0.022	1.06	1.07 ± 0.11
CC(=O)c1oc2c(C)c3oc(=O)cc(C)c3cc2c1C [2-Acetyl-3,5,9-trimethylfuro[3,2-g]-chromen-7-one (VFT-04)]	1.02 ± 0.11	0.96 ± 0.05	1.085 ± 0.0071	1.16 ± 0.028	1.12 ± 0.078
COc1ccc(-c2oc3cc(O[C@@H]4O[C@H](CO)[C@@H](O)[C@H](O)[C@H]4O)c(OC)c(O)c3c(=O)c2OC)cc1O	1.05 ± 0.057	1.19 ± 0.17	1	1.05 ± 0.035	1.02 ± 0.11
CC(C)[C@H](NC(=O)[C@H](Cc1ccc(O)cc1)NC(=O)[C@@H](NC(=O)C(F)(F)F)C(C)C)C(=O)O	0.957 ± 0.028	0.94 ± 0.021	0.969 ± 0.025	0.842 ± 0.12	0.845 ± 0.035
CC1=C(C(=O)O)N2C(=O)[C@@H](NC(=O)[C@H](N)c3ccccc3)[C@H]2SC1	1 ± 0.065	1.02 ± 0.082	0.983 ± 0.025	0.991 ± 0.056	1.015 ± 0.0071
C=C[C@@]1(C)CC(=O)[C@@]2(O)[C@](C)(O1)[C@@H](O)[C@@H](O)C1C(C)(C)CC[C@H](O)[C@@]12C (stereo not given in full)	0.9975 ± 0.0035	0.96 ± 0.051	1.02 ± 0.014	0.923 ± 0.042	0.976 ± 0.13
COc1ccc2c(c1)c(CC(=O)OCC(=O)O)c(C)n2C(=O)c1ccc(Cl)cc1	0.935 ± 0.073	0.885 ± 0.082	0.952 ± 0.04	1.05 ± 0.16	1.07 ± 0.028
CC1(C)[C@@H](OC(=O)CCC(=O)O)CC[C@]2(C)[C@H]3C(=O)C=C4[C@@H]5C[C@@](C)(C(=O)O)CC[C@]5(C)CC[C@@]4(C)[C@]3(C)CC[C@@H]12	1 ± 0.011	1.02 ± 0.035	1.06 ± 0.014	1.09	1.01
Cc1cc(=O)[nH]c(=S)[nH]1	1.07 ± 0.05	1.01 ± 0.072	0.979 ± 0.018	1.07 ± 0.071	0.9835 ± 0.0064
CC(=O)O[C@H](CC(=O)[O-])C[N+](C)(C)C	1.06 ± 0.05	0.958 ± 0.044	0.956 ± 0.043	0.94 ± 0.073	0.996 ± 0.0057
O=C1NC(Cc2ccc(O)cc2)C(=O)NC1Cc1ccc(O)cc1 (stereo not given) [Cyclo(tyrosyltyrosyl)]	0.902 ± 0.091	0.942 ± 0.11	0.953 ± 0.011	1.04 ± 0.057	0.98 ± 0.023
COC(=O)[C@H](Cc1ccccc1)NC(=O)[C@@H](N)CC(=O)O	0.952 ± 0.082	1.08 ± 0.11	1.06 ± 0.014	1.045 ± 0.0071	0.985 ± 0.14
COC(=O)C[C@H]1C(C)(C)C(=O)[C@@H]2CC3C4=CC(=O)O[C@@H](c5ccoc5)[C@]4(C)CC[C@@H]3[C@@]1(C)C2=O (stereo not given in full)	0.924 ± 0.0042	1.01 ± 0.06	0.957 ± 0.03	1.04 ± 0.014	0.866 ± 0.062
O=C(O)c1cn(-c2ccc(F)cc2)c2cc(N3CCNCC3)c(F)cc2c1=O	0.906 ± 0.012	0.949 ± 0.029	0.998 ± 0.046	1.08 ± 0.11	1.06 ± 0.1
CC(=O)c1cc2c(cc1O)OC(C)(C)C=C2	1.09 ± 0.099	1 ± 0.011	1.03 ± 0.014	0.99 ± 0.057	1.01 ± 0.023
CN(C)CCOC(=O)COc1ccc(Cl)cc1	0.979 ± 0.0085	0.991 ± 0.083	0.956 ± 0.052	1.21 ± 0.14	1.14 ± 0.05
CC(=O)NS(=O)(=O)c1ccc(N)cc1	1.07 ± 0.05	0.978 ± 0.088	1.05 ± 0.057	1.01 ± 0.22	0.854 ± 0.023
O=S(=O)(O)c1cc(N=C=S)ccc1/C=C/c1ccc(N=C=S)cc1S(=O)(=O)O	0.952 ± 0.046	0.9585 ± 0.0064	1.01 ± 0.03	0.981 ± 0.11	1.05 ± 0.064
CC(=O)[C@@]1(O)CC[C@H]2[C@@H]3CCC4=CC(=O)CC[C@]4(C)[C@H]3CC[C@@]21C	0.947 ± 0.12	0.926 ± 0.063	0.922 ± 0.12	1.035 ± 0.0071	1.02
